Measured values taken from PubChem BioAssay (NCI).
The panel holds about 79,000 compounds, 15% with a hit somewhere; the sample as a whole holds those more often. Values without a mark were called inactive. Activity calls are given as the source filed them. No stated cut-off is given here; in the data, active means growth inhibition above about 70%; inactive means the rest. Where a SMILES comes first, the peptide text is derived from it. The star is where a group is joined. Trt = c1ccc(C(c2ccccc2)(c2ccccc2)*)cc1

Experiments:
[1] = NCI Yeast Anticancer Drug Screen. Data for the rad50 strain (AID 155);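 further: 0% = growth of vehicle-only cultures of the same strain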; settings: S. cerevisiae rad50 strain growth inhibition; at 50.0 µM; active compounds read high
Outline: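 Relative growth inhibition (compound vs vehicle) was measured in yeast with a defined repair-gene alteration.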

[2] = NCI Yeast Anticancer Drug Screen. Data for the mec2-1 strain (AID 157); settings: S. cerevisiae mec2-1 strain, at 50.0 µM, active compounds read high
Outline: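 Cells of the genetically defined mec2-1 yeast strain are incubated with test compound. Inhibition of growth is calculated against vehicle-treated controls.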

[3] = NCI Yeast Anticancer Drug Screen. Data for the sgs1 mgt1 strain (AID 161);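 further: 0% = growth of cultures given vehicle only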; settings: S. cerevisiae sgs1 mgt1 strain, at 50.0 µM, active compounds read high
Outline: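 Mutant yeast exposed to compound; growth scored against vehicle-only wells.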

[4] = NCI Yeast Anticancer Drug Screen. Data for the cln2 rad14 strain (AID 165);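 further: 0% = growth equal to vehicle treated cultures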; settings: S. cerevisiae cln2 rad14 strain, at 50.0 µM, active compounds read high
Outline: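 The screen exposed genetically defined yeast (cln2 rad14) to test compounds and scored growth inhibition relative to vehicle-treated controls.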

[5] = NCI Yeast Anticancer Drug Screen. Data for the bub3 strain (AID 167); settings: S. cerevisiae bub3 mutant strain, at 50.0 µM, active compounds read high
Outline: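 Screening used yeast with an engineered genetic alteration affecting cell cycle control. Compound-exposed cultures were compared with vehicle cultures, and reduced growth was taken as inhibition.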

[6] = NCI Yeast Anticancer Drug Screen. Data for the mlh1 rad18 strain (AID 175); settings: S. cerevisiae mlh1 rad18 strain growth inhibition; at 50.0 µM; active compounds read high
Outline: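 Compound-treated yeast growth, normalised to vehicle controls. Strain bears defined DNA repair mutations.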

SMILES	growth inhibition [1]	growth inhibition [2]	growth inhibition [3]	growth inhibition [4]	growth inhibition [5]	growth inhibition [6]
C/C=C/C=N/NS(=O)(=O)c1ccc(C)cc1	11.3%	17.8%	-4.1%	-45.4%	-1%	-12.4%
Cc1noc(C)c1N=Nc1ccc2nonc2c1N	-15.5%	7.6%	-14.1%	16.5%	9.35%	3.05%
Cc1cccc(NC(=O)COc2ccc(Cl)cc2C)c1	8.35%	4.4%	9.55%	39.5%	0.4%	-0.2%
Cc1nc(-n2nc(-c3ccccc3)cc2-c2ccccc2)sc1C(=O)/C=C/c1ccc(Cl)c(Cl)c1	53.2%	4.55%	6.8%	21.1%	22.4%	12.8%
Cc1cc(=O)oc2cc(OCCCOc3ccc4c(C)cc(=O)oc4c3)ccc12	19.1%	5.45%	-2.1%	-4.1%	-5.2%	13.3%
O=C(C(=O)N1CCc2ccccc21)c1c[nH]c2ccccc12	5.75%	2%	-11.8%	3.1%	-2.95%	12.5%
CCOC(=O)c1cc2c(cn1)[nH]c1cccc(N)c12	-10.3%	-39.5%	7.05%	5.85%	-3.5%	-9.55%
CC(=O)NC(CCCCNC(=O)OC(C)(C)C)C(=O)O (stereo unspecified)	-31.9%	-42.2%	-23.2%	7.45%	-2.85%	-39.1%
Cn1c(=O)c2c(=O)n3ccccc3nc2n(C)c1=O	48%	48%	72.1% (active)	68.4%	62.9%	69.4%
O=C1/C(=C/c2ccc(Cl)cc2)CCC1CNc1ccc(Cl)cc1 (stereo unspecified)	17.1%	0.25%	-15.6%	-2.8%	-16.2%	-43.1%
CCOC(=O)N[n+]1ccccc1	1.65%	8.2%	4.35%	-3.4%	10.8%	8.1%
O=C(COC(=O)c1ccccc1)c1ccc(-c2ccccc2)cc1	-3.25%	16.3%	11.8%	30.4%	14.2%	11.7%
O=C(O)c1c(Cl)c(Cl)c(Cl)c(Cl)c1C(=O)Nc1cccc(C(F)(F)F)c1	-9.55%	10.2%	-8.8%	-7.35%	-1.7%	-14.7%
Cc1cccc(/C=N/NC(=S)NCCc2ccccn2)n1	-17.4%	-33.8%	14.2%	0.8%	9.55%	-2.85%
COc1cc2c(c([N+](=O)[O-])c1)NC(=O)C(c1ccccc1)S2 (stereo unspecified)	-15.9%	-12.3%	-3.45%	23.1%	15.9%	-3.95%
O=C(O)/C=C\C(=O)Nc1ccccc1	10.2%	15.8%	-16.1%	-53.5%	-3.25%	11.5%
O=C(O)CCSc1ccc([N+](=O)[O-])cc1	-7.3%	-18.6%	-4.75%	-44.1%	-11.5%	52.6%
CCOC(=O)/C=C\n1c(=O)cc(C)c2ccccc21	8.85%	23.7%	7.45%	18.4%	-2.75%	-1.15%
O=C1c2ccccc2-c2nc(-c3ccncc3)cc3c2c1nc1ccccc13	25.6%	18.4%	27.2%	11.1%	14.1%	34.4%
O/N=C/c1cc2c(cc1Br)OCO2	-4.2%	-9.9%	-18.9%	-9.75%	-16.9%	-17.6%
CC(C)C/C(=N\NC(N)=O)C1=CCCCC1	10.8%	4.2%	-1.15%	-40.5%	-0.1%	11.7%

SMILES	growth inhibition [1]	growth inhibition [2]	growth inhibition [3]	growth inhibition [4]	growth inhibition [5]	growth inhibition [6]
C[C@@H]1C[C@H](C)OC(CO)O1 (stereo partly specified) (tested in a mixture with another compound)	13.4%	-1.3%	0.25%	12.2%	-12.6%	19.3%
Nc1nc(CCC(=O)O)cs1	-6.85%	-14.4%	4.9%	-24.1%	-1.45%	-18.7%
O=C1C=C2SCCN2C(=O)C1	-5.9%	-33.8%	-9.15%	-2.85%	-5.85%	14.9%
Cc1ccc(NC(=O)CCC(=O)C(C)C(=O)c2ccccc2)cc1C (stereo unspecified)	-72.1%	-7.6%	-14.3%	-55.7%	-12.8%	-9.4%
COC(=O)C(NC(=O)C(N)CSC(c1ccccc1)(c1ccccc1)c1ccccc1)C(C)C (stereo unspecified) (H-Cys(Trt)-Val-OMe; configuration not given here)	97.3% (active)	98.6% (active)	98.7% (active)	95.2% (active)	97.6% (active)	98.5% (active)
CCNc1nnc(N=Nc2ccccc2)s1	0.5%	12.8%	13.4%	-2%	7.55%	3.65%
O=C(O)CCCC[P+](c1ccccc1)(c1ccccc1)c1ccccc1	21.1%	7.8%	13.5%	7.5%	35.3%	27.8%
N/C(=N\N=C\C1CC2C=CC1C2)NO (stereo unspecified)	5.3%	-11.4%	-9.8%	-0.05%	-16.6%	-4.55%
O=C1c2ccccc2Cc2ccccc21	3.5%	7.75%	-1.7%	-19.4%	16.4%	7.55%
CN(C)c1ccc(C=O)cc1[N+](=O)[O-]	2.75%	6.25%	-10.8%	-31.8%	-6.9%	-5.9%
N#CCCN(CCC#N)c1ccc(/C=C2\CC(O)(c3ccccc3)N(c3ccc(Cl)cc3)C2=O)cc1 (stereo unspecified)	-15.8%	0.35%	-23.7%	11.3%	-6.3%	-22.4%
COc1cccc(OC)c1OCC1CO1 (stereo unspecified)	6.95%	9.8%	0.2%	-14.4%	2.3%	9.95%
C[N+](C)(C)C(Cc1c[nH]c(=S)[nH]1)C(=O)O (stereo unspecified)	-14.9%	-44.4%	-31.1%	9.45%	-8.4%	-20.4%
O=C(CCC(=O)C1Cc2ccccc2C1=O)Nc1cccc(C(F)(F)F)c1 (stereo unspecified)	-38.8%	-42%	-18.8%	-1.5%	-22.9%	-30.7%
CC1=CC(/C=C(\C)CCCc2ccoc2)C2(OC(=O)C(C)=C2O)[C@H]2C1CC[C@@H]2C (stereo partly specified)	49.9%	58.3%	53.5%	66%	55.5%	54.9%
CCC(O)(c1ccc(OC)cc1)C(O)(CC)c1ccc(OC)cc1 (stereo unspecified)	9.2%	2.05%	16.4%	7.8%	5.85%	4.9%
CC(C)CC(CC(C)C)OB(OC(CC(C)C)CC(C)C)OC(CC(C)C)CC(C)C	-27.8%	-15.3%	-14.6%	10.9%	-0.3%	-7.8%
N#CC(CC(=O)NN)C(=O)NN (stereo unspecified)	-20.4%	-8.9%	-21%	-12.4%	-38.7%	-22.5%
O=C(c1nc2ccc(Cl)cc2[nH]c1=O)C(O)c1ccc2c(c1)OCO2 (stereo unspecified)	-10.9%	-10.2%	-3.85%	21.1%	-13.2%	5.2%
COc1ccccc1C(=O)C1OC1c1ccc(Cl)cc1Cl (stereo unspecified)	19.1%	-9.7%	-6.9%	-32%	6.85%	5.05%
